According to the supplement of paper PMC6522484:
± gives the standard deviation of the averaged measurements.

Legend:
[1] = tested on: DLD1; experiment: cell viability (CellTiter-Glo) relative to plate median (fraction of plate median); higher = more viable cells; settings: 5 µM; treatment time 24 h; reporter: 7TFP
Procedure, shortened: (§1)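 Values are well luminescence normalised to the plate median, from either a firefly luciferase or a CellTiterGlo readout on parallel plates. The cells, colorectal cancer lines stably transduced with lentiviral 7TFP or TCF4/Wnt firefly luciferase reporters, were treated with library compounds at a final 5 µM for 24 h. The mean of two independent replicates is listed.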

[2] = tested on: HCT116; experiment: as above; settings: 5 µM; treatment time 24 h; reporter: TCF4/Wnt
Procedure, shortened: as §1

[3] = tested on: SW480; experiment: as above; settings: 5 µM; treatment time 24 h; reporter: 7TFP
Procedure, shortened: as §1

[4] = tested on: DLD1; experiment: TCF/Wnt firefly luciferase reporter signal relative to plate median (fraction of plate median); higher = higher Wnt reporter signal; settings: 5 µM; treatment time 24 h; reporter: 7TFP
Procedure, shortened: as §1

[5] = tested on: SW480; experiment: as above; settings: 5 µM; treatment time 24 h; reporter: 7TFP
Procedure, shortened: as §1

Row | Compound | cell viability [1] | cell viability [2] | cell viability [3] | TCF/Wnt firefly luciferase reporter signal [4] | TCF/Wnt firefly luciferase reporter signal [5]
1 | CC(=O)O[C@@H]1CC2C(C)(C)[C@H](O)C[C@H](O)[C@@]2(C)C2CC[C@]3(C)C(=CC(=O)O[C@@H]3c3ccoc3)[C@]21C (stereo not given in full) | 0.961 ± 0.098 | 0.982 ± 0.097 | 0.982 ± 0.011 | 1.07 ± 0.099 | 0.948 ± 0.088
2 | COc1cc(OC)c2c(=O)c(-c3ccccc3)coc2c1 | 0.989 ± 0.0028 | 1.04 ± 0.12 | 1.025 ± 0.0071 | 1.09 ± 0.064 | 1.1 ± 0.05
3 | C[C@@H]1CC(=O)O[C@H](C)Cc2cc(O)cc(O)c2C(=O)O[C@H](C)CC(=O)O[C@H](C)Cc2cc(O)cc(O)c2C(=O)O[C@H](C)CC(=O)O1 | 0.982 ± 0.0014 | 0.997 ± 0.047 | 1.01 ± 0.026 | 1.05 ± 0.028 | 0.918 ± 0.042
4 | CC1CC(OC(=O)C(O)c2ccccc2)CC(C)(C)N1C (stereo not given) | 1 ± 0.011 | 1.05 ± 0.021 | 1.02 | 1.05 ± 0.028 | 1.18 ± 0.057
5 | COc1ccc(-c2coc3cc(O)ccc3c2=O)c(O)c1O | 1.02 ± 0.035 | 0.993 ± 0.038 | 1.03 ± 0.014 | 1 ± 0.079 | 1.09 ± 0.028
6 | O=C1c2ccc(O)c(O)c2C(=O)c2c(O)ccc(O)c21 | 0.966 ± 0.048 | 0.877 ± 0.023 | 0.964 ± 0.03 | 1.09 ± 0.092 | 1.1 ± 0.085
7 | CC[C@]12CCCN3CCc4c(n(c5ccccc45)[C@@](O)(C(=O)OC)C1)[C@@H]32 | 1.02 ± 0.047 | 0.953 ± 0.096 | 1.03 ± 0.014 | 0.981 ± 0.11 | 0.971
8 | Cc1ccccc1N1C(=O)c2cc(S(N)(=O)=O)c(Cl)cc2NC1C (stereo not given) | 1.06 ± 0.078 | 1.02 ± 0.035 | 1.02 | 1.03 ± 0.072 | 0.938 ± 0.19
9 | O=C1NCC2(CCN(CCc3ccccc3)CC2)O1 | 0.8925 ± 0.0021 | 1.06 ± 0.078 | 0.963 ± 0.018 | 1.05 ± 0.095 | 1.01 ± 0.062
10 | CC(N)CCCC(C)(C)O (stereo not given) | 1.01 ± 0.092 | 0.955 ± 0.078 | 0.933 ± 0.022 | 1.03 ± 0.021 | 1.04 ± 0.035
11 | C=C[C@@H](C1=CC(=O)C(OC)=C(OC)C1=O)c1ccccc1 | 0.903 ± 0.0057 | 0.856 ± 0.11 | 1.08 ± 0.014 | 0.712 ± 0.033 | 0.907 ± 0.023
12 | COC(=O)[C@@H]1OC(=O)C2OC23[C@@]1(C)CCC1[C@]2(C)C(C[C@@H](O)[C@]13C)C(C)(C)[C@H](OC(C)=O)C[C@@H]2OC(C)=O (stereo not given in full) | 1.01 ± 0.091 | 1.01 ± 0.014 | 1.01 ± 0.035 | 1.1 ± 0.042 | 1 ± 0.11
13 | O=C1OCC(Cc2ccccc2)C1c1ccccc1 (stereo not given) [3-Benzyl-2-phenyl-butyrolactone] | 1.07 ± 0.085 | 1.01 ± 0.014 | 0.978 ± 0.045 | 0.917 ± 0.12 | 1.1 ± 0.078
14 | CC(C)=CCC1=C(O)C(=O)c2ccccc2C1=O | 1.055 ± 0.0071 | 1.07 ± 0.064 | 1.02 ± 0.028 | 1.15 ± 0.092 | 1.04 ± 0.064
15 | CCOC(=O)CCC(=O)O[C@H]1[C@H](O[C@@H]2[C@@H](C)[C@H](O[C@H]3C[C@@](C)(OC)[C@@H](O)[C@H](C)O3)[C@@H](C)C(=O)O[C@H](CC)[C@@](C)(O)[C@H](O)[C@@H](C)C(=O)[C@H](C)C[C@@]2(C)O)O[C@H](C)C[C@@H]1N(C)C | 1.065 ± 0.0071 | 1.01 ± 0.096 | 1.01 ± 0.021 | 1.005 ± 0.0071 | 0.94 ± 0.025
16 | CC(=O)C[C@@H]1C[C@H](O)c2c(O)cccc2C1=O [Bhimanone] | 1.06 ± 0.035 | 1.03 ± 0.035 | 1.05 ± 0.14 | 1.11 ± 0.035 | 1.12 ± 0.057
17 | C/C=C/C=C/C1C=CC2CC(C)CCC2C1(C)/C(O)=C1/C(=O)NC(C(C)O)C1=O (stereo not given) [Altersetin] | 1 ± 0.023 | 0.974 ± 0.018 | 1 ± 0.011 | 1 ± 0.043 | 0.923 ± 0.052
18 | Oc1ccc(/C=C/c2cc(O)cc(O)c2)cc1 | 0.995 ± 0.022 | 1.05 ± 0.042 | 1.03 ± 0.098 | 1.05 ± 0.05 | 0.891 ± 0.059
19 | CC1=C(/C=C/C(C)=C/C=C/C(C)=C/C(=O)O)C(C)(C)CCC1 | 0.9525 ± 0.0078 | 0.973 ± 0.067 | 0.994 ± 0.052 | 0.912 ± 0.037 | 0.889 ± 0.018
20 | O=C1CN2Cc3c(ccc(Cl)c3Cl)N=C2N1 | 1.05 ± 0.081 | 1.04 | 1 ± 0.011 | 1.19 ± 0.092 | 0.98 ± 0.13
21 | COc1cc(OC)c2c(=O)c(O)c(-c3ccc(OC)c(OC)c3)oc2c1 | 0.981 ± 0.055 | 1 ± 0.024 | 1.01 ± 0.021 | 0.899 ± 0.1 | 0.887 ± 0.17
22 | O=c1cc(-c2ccccc2)oc2cc(O)cc(O)c12 | 1.01 | 1.02 ± 0.035 | 1.02 ± 0.045 | 1.03 ± 0.23 | 1.09 ± 0.064
23 | CCCC(=O)Nc1ccc(OCC(O)CNC(C)C)c(C(C)=O)c1 (stereo not given) | 0.942 ± 0.11 | 0.966 ± 0.019 | 0.876 ± 0.1 | 0.957 ± 0.12 | 1.01 ± 0.035
24 | CC(C)NCC(O)COc1ccc(CC(N)=O)cc1 (stereo not given) | 1.07 ± 0.057 | 0.932 ± 0.016 | 1.02 ± 0.066 | 0.971 ± 0.055 | 1.07 ± 0.064
25 | CCCCOc1cc(C(=O)NCCN(CC)CC)c2ccccc2n1 | 0.973 ± 0.011 | 0.926 ± 0.1 | 0.984 | 0.831 ± 0.05 | 0.964 ± 0.045
26 | C#C[C@]1(O)CC[C@H]2[C@@H]3CCC4=Cc5oncc5C[C@]4(C)[C@H]3CC[C@@]21C | 1.06 ± 0.021 | 0.936 ± 0.029 | 1.01 ± 0.035 | 1.04 | 0.817 ± 0.046
27 | O=c1cc(-c2ccc(O)c(O)c2)oc2cc(O[C@@H]3O[C@H](CO)[C@@H](O)[C@H](O)[C@H]3O)cc(O)c12 [Luteolin-7-O-glucoside (102)] | 0.908 ± 0.058 | 0.957 ± 0.041 | 0.95 ± 0.0028 | 0.861 ± 0.052 | 1.03 ± 0.072
28 | OCCN1CCN(CCCN2c3ccccc3Sc3ccc(C(F)(F)F)cc32)CC1 | 0.902 ± 0.082 | 0.973 ± 0.019 | 1.05 ± 0.09 | 0.927 ± 0.12 | 1.04 ± 0.1
